This note sets out measurements from PubChem BioAssay (NCATS).

Results filed as inconclusive are left out. Unmarked numbers belong to inactive results. The source made the active and inactive calls. Calls follow the shape of the dose curve; as a rule, active = well fitted inhibition curve with a large enough effect; inconclusive = small, poorly fitted or top-dose-only effect; inactive = flat fitted curve, though single readings scatter.
% is scaled to controls: 0 for no effect and ±100 for the full control effect.

The nature of the experiment: P-glycoprotein substrates identified in KB-8-5-11 adenocarcinoma cell line, qHTS therapeutic library screen (AID 1346987). Also: nearly all actives have a fitted effect of over 65% in size. To be noted: KB-8-5-11 (P-gp overexpressing) viability, CellTiter-Glo, 72 h; series mostly up to 44.5 µM; activity change, negative = cytotoxicity: at the top concentration. Summed up:
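KB-8-5-11: colchicine-selected sub-line of KB-3-1 over-expressing P-gp; assay medium lacked colchicine. 72 h drug exposure at 37 degree C, CellTiter-Glo.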
Background: In qHTS, concentration-response curves come from the screen itself.
`CC1C2=CC(=O)OC2(O)CC2C1C(OC(=O)c1ccccc1)C(OC(=O)c1ccccc1)C1(O)C2(C)CCC(O)C1(C)C(=O)O` (stereo not drawn): the “activity change, negative = cytotoxicity” value was 5.87% [at 17.3 µM].

As for `C=C(C)[C@@]1(O)C[C@@]2(C)C(=CC1=O)CC[C@@H](O)[C@@H]2C`, the “activity change, negative = cytotoxicity” value was 5.24%.

With `COC(=O)C1(O)C(OC(C)=O)CCC2C3(CC(c4ccoc4)OC3=O)C(C)=CCC21C(=O)OC` (stereo not drawn), the “outcome” value is “inactive [at 17.3 µM]”. With `COc1ccc(O[C@@H]2O[C@H](CO)[C@@H](O)[C@H](O)[C@H]2O)cc1OC`, the “activity change, negative = cytotoxicity” value is 3.47%.

As for `CC1=C2C[C@@]3(C)C(CCC[C@@H]3C)C(O)C2(O)OC1=O` (stereo partly drawn), the “activity change, negative = cytotoxicity” value is -12.2%. Still for that read-out and setting: with `COc1cc(C(CO)CO[C@@H]2O[C@H](CO)[C@@H](O)[C@H](O)[C@H]2O)ccc1O` (stereo partly drawn) the figure was 7.63%. For the compound `C/C=C/C(=O)OC1/C=C/C(O)C(OC(C)=O)CCC(=O)OC1C` (stereo not drawn), the “activity change, negative = cytotoxicity” value is 2.79%. As for `COc1cc(C(CO)C(OC2OC(CO)C(O)C(O)C2O)c2ccc(O)c(OC)c2)ccc1O` (stereo not drawn), the “outcome” value was “inactive [at 17.3 µM]”. In the case of `COc1ccc(C2(O)c3ccccc3NC(=O)C2OC)cc1` (stereo not drawn), the “activity change, negative = cytotoxicity” value was 2.94%. For `CN1CCc2cc(Cl)c(O)cc2[C@@H](c2cccc3c2OCC3)C1`, the “activity change, negative = cytotoxicity” value was -17.6%. Take `C[C@@H]1O[C@@H](OC2C(CO)OC(OCC3OC(OC(=O)[C@]45CCC(C)(C)CC4C4=CCC6[C@@]7(C)CC[C@@H](O)[C@](C)(C(=O)O)C7CC[C@@]6(C)[C@]4(C)CC5)C(O)C(O)C3O)C(O)C2O)[C@H](O)[C@H](O)[C@H]1O` (stereo partly drawn): the activity change, negative = cytotoxicity is 5.62% [at 9.29 µM]. As for `O=C(O)Cc1cn([C@@H]2OC[C@@H](O[C@@H]3O[C@H](CO)[C@@H](O)[C@H](O)[C@H]3O)[C@H](O)[C@H]2O[C@@H]2O[C@H](CO)[C@@H](O)[C@H](O)[C@H]2O)c2ccccc12`, the “outcome” value was “inactive [at 17.3 µM]”. Same read-out and setting: with `C=C1C(OC(C)=O)CCC2(C)CCC(C(C)(C)O)CC12` (stereo not drawn) the entry was “inactive”.

With `CC(C)=CCC[C@](C)(O[C@@H]1O[C@H](CO[C@@H]2O[C@@H](CO)[C@H](O)[C@H]2O[C@@H]2OC[C@@H](O)[C@H](O)[C@H]2O)[C@@H](O)[C@H](O)[C@H]1O)[C@H]1CC[C@]2(C)[C@@H]1[C@H](O)CC1[C@@]3(C)CC[C@H](O[C@@H]4O[C@H](CO)[C@@H](O)[C@H](O)[C@H]4O[C@@H]4O[C@H](CO)[C@@H](O)[C@H](O)[C@H]4O)C(C)(C)C3CC[C@]12C` (stereo partly drawn), the outcome is “inactive [at 9.29 µM]”.

With `CC(=O)NC1C(OC2CCC3(C)C(CCC4(C)C3CC=C3C5CC(C)(C)CCC5(C(=O)O)C(O)CC34C)C2(C)C)OC(CO)C(O)C1O` (stereo not drawn), the “activity change, negative = cytotoxicity” value is -5.63% [at 17.3 µM]. Same read-out and setting: with `CC1(C)CC(NC(=O)C(=O)Nc2ccc(Cl)cc2)CC(C)(C)N1` the figure was 4.78%; with `COc1cn(-c2ccc(-n3cccn3)cc2F)nc(-c2ccnn2-c2ccccc2)c1=O`, -12.7%. For `O=C(O)c1cc(O[C@@H]2O[C@H](CO)[C@@H](O)[C@H](O)[C@H]2O)ccc1O`, the result was inactive. As to `CCOC(=O)C(CCc1ccccc1)NC(C)C(=O)N1Cc2ccccc2CC1C(=O)O` (stereo not drawn), the “activity change, negative = cytotoxicity” value was -4.76%. Same read-out and setting: the same measure for `COc1ccc(C(=O)CC(=O)O)c2c1C=CC(C)(C)O2`: 1.19%; for `CCCN1CCC[C@@H](c2cccc(S(C)(=O)=O)c2)C1`: -5.3%. As for `C=CC(C)(CC/C=C(\C)C(=O)OC)OC1OC(COC(=O)CC(C)(O)CC(=O)O)C(O)C(O)C1O` (stereo not drawn), the “activity change, negative = cytotoxicity” value is 1.08% [at 17.3 µM]. As to `COc1ccc(/C=C/C(=O)O[C@@H]2[C@@H](O)[C@@H](O)[C@H](O[C@H]3[C@@H]4C=CO[C@@H](O[C@@H]5O[C@H](CO)[C@@H](O)[C@H](O)[C@H]5O)[C@@H]4[C@@]4(CO)O[C@@H]34)O[C@H]2C)cc1`, the “outcome” value was “inactive [at 17.3 µM]”. As for `C[C@@H]1O[C@@H](O[C@H]2[C@H](O)[C@@H](O[C@@H]3O[C@H](CO)[C@H](O)[C@H](O)[C@H]3O)[C@H](O[C@H]3CC[C@@]4(C)C(CC[C@]5(C)C4CC=C4[C@@H]6CC(C)(C)CC[C@]6(C(=O)O[C@@H]6O[C@H](CO)[C@@H](O)[C@H](O)[C@H]6O)CC[C@]45C)C3(C)C)O[C@@H]2C(=O)O)[C@H](O)[C@H](O)[C@H]1O` (stereo partly drawn), the activity change, negative = cytotoxicity is 2.63% [at 9.29 µM].

As for `C=C[C@H]1[C@H](O[C@@H]2O[C@H](CO)[C@@H](O)[C@H](O)[C@H]2O)OC=C(C(=O)OC)[C@H]1CCO`, the “activity change, negative = cytotoxicity” value is 8.76%. Same read-out and setting: with `Cc1ccccc1-c1cc(N2CCN(C)CC2)ncc1N(C)C(=O)C(C)(C)c1cc(C(F)(F)F)cc(C(F)(F)F)c1` the figure was -18.5%. For `COc1c2c(c(C)c3c1C(=O)OC3)OC1(C)CC(O)C34OC(OC)(CC(O)C3(C)C1C2)OC4(C)C` (stereo not drawn), the “outcome” value was “inactive [at 17.3 µM]”. Take `CCCO[C@@H]1O[C@H](CO)[C@@H](O)[C@H](O)[C@H]1O[C@@H]1OC[C@@H](O)[C@H](O)[C@H]1O`: the “activity change, negative = cytotoxicity” value was 7.6%.
